Measurements reported in PubChem BioAssay AID1159580 (chemical genetic matrix, 2015).
Among all 5,500 compounds or so, about 2,000 (36%) were called active. Roughly 18% stayed inconclusive and do not appear here. Cut-off read from the data, not from the text of the source: active = normalized growth mostly below about 0.91 (no sharp cut-off); inconclusive = no clear call, values can overlap the other calls; inactive = mostly above about 0.92. Some of the results follow.

Assay: chemical genetic growth profiling, strain panel (AID 1159580);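 note: tested at 20 µM; growth read once vehicle control cultures reached saturation at 30 °C; 1 = growth at the plate median or of vehicle wells; lower values mean less growth of the strain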
Conditions: S. cerevisiae deletion strains, growth OD

Measured: normalized growth

Cc1c(O)c(C(=O)CC(C)C)c2oc3c(C(=O)CC(C)C)c(O)c(C)c(O)c3c2c1O
inactive: locus YAL013W, strain DEP1, stronger effect = lower value 1.01 | locus YBR021W, strain FUR4, stronger effect = lower value 0.943 | locus YBR229C, strain ROT2, stronger effect = lower value 0.993 | locus YCL029C, strain bik1, stronger effect = lower value 1.01 | locus YDL035C, strain GPR1, stronger effect = lower value 0.994 | locus YDL074C, strain BRE1, stronger effect = lower value 0.978 | locus YDL101C, strain DUN1, stronger effect = lower value 1 | locus YDL134C, strain PPH21, stronger effect = lower value 0.991 | locus YDL185W, strain tfp1, stronger effect = lower value 1 | locus YDL192W, strain arf1, stronger effect = lower value 0.987 | locus YDR101C, strain arx1, stronger effect = lower value 0.972 | locus YDR150W, strain NUM1, stronger effect = lower value 1.01 | locus YDR162C, strain NBP2, stronger effect = lower value 1 | locus YDR318W, strain mcm21, stronger effect = lower value 0.997 | locus YDR388W, stronger effect = lower value 0.985 | locus YDR502C, strain sam2, stronger effect = lower value 0.978 | locus YEL061C, strain CIN8, stronger effect = lower value 1.01 | locus YER110C, stronger effect = lower value 0.995 | locus YER155C, strain BEM2, stronger effect = lower value 0.995 | locus YER167W, strain BCK2, stronger effect = lower value 0.996 | locus YGL078C, strain dbp3, stronger effect = lower value 0.985 | locus YGL086W, strain mad1, stronger effect = lower value 0.989 | locus YGL248W, strain PDE1, stronger effect = lower value 0.994 | locus YGR135W, strain pre9, stronger effect = lower value 0.996 | locus YGR252W, strain gcn5, stronger effect = lower value 0.918 | locus YHR030C, strain SLT2, stronger effect = lower value 1 | locus YHR079C, strain IRE1 (second series), stronger effect = lower value 0.987 | locus YHR094C, strain hxt1, stronger effect = lower value 0.986 | locus YHR129C, strain ARP1, stronger effect = lower value 1 | locus YHR200W, strain rpn10, stronger effect = lower value 0.983 | locus YIL066C, strain RNR3, stronger effect = lower value 1 | locus YIL073C, strain SPO22, stronger effect = lower value 0.983 | locus YIL125W, strain kgd1, stronger effect = lower value 0.995 | locus YIR030C, strain dcg1, stronger effect = lower value 0.993 | locus YJL095W, strain BCK1, stronger effect = lower value 0.994 | locus YJL134W, strain LCB3, stronger effect = lower value 1 | locus YJL168C, strain set2, stronger effect = lower value 0.994 | locus YJL187C, strain SWE1 (second series), stronger effect = lower value 1 | locus YJR043C, strain POL32, stronger effect = lower value 0.958 | locus YKL009W, strain mrt4, stronger effect = lower value 0.977 | locus YKL068W, stronger effect = lower value 1 | locus YKL085W, strain MDH1 (second series), stronger effect = lower value 1.01 | locus YKL085W, strain MDH1, stronger effect = lower value 1.01 | locus YKL190W, strain CNB1, stronger effect = lower value 1 | locus YKR001C, strain vps1, stronger effect = lower value 0.935 | locus YLR039C, strain RIC1, stronger effect = lower value 0.787 | locus YLR058C, strain SHM2, stronger effect = lower value 1 | locus YLR102C, strain apc9, stronger effect = lower value 0.982 | locus YLR262C, strain YPT6, stronger effect = lower value 0.811 | locus YLR268W, strain sec22, stronger effect = lower value 0.985 | locus YLR330W, strain CHS5, stronger effect = lower value 1 | locus YLR342W, strain FKS1 (second series), stronger effect = lower value 0.978 | locus YLR371W, strain rom2, stronger effect = lower value 0.999 | locus YLR418C, strain cdc73, stronger effect = lower value 0.92 | locus YML016C, strain PPZ1, stronger effect = lower value 1.01 | locus YML032C, strain rad52, stronger effect = lower value 0.999 | locus YML124C, strain tub3, stronger effect = lower value 0.99 | locus YMR078C, strain ctf18, stronger effect = lower value 1 | locus YMR223W, strain ubp8, stronger effect = lower value 0.996 | locus YMR307W, strain GAS1, stronger effect = lower value 0.827 | locus YNL067W, strain RPL9B, stronger effect = lower value 1.01 | locus YNL233W, strain BNI4, stronger effect = lower value 0.968 | locus YNL250W, strain rad50, stronger effect = lower value 1.01 | locus YNL271C, strain bni1, stronger effect = lower value 1 | locus YNL298W, strain CLA4, stronger effect = lower value 1 | locus YNL307C, strain MCK1, stronger effect = lower value 0.994 | locus YNR052C, strain pop2, stronger effect = lower value 1.01 | locus YOL006C, strain TOP1, stronger effect = lower value 0.977 | locus YOL012C, strain htz1 0.768 | locus YOL147C, strain pex11, stronger effect = lower value 0.987 | locus YOR061W, strain CKA2, stronger effect = lower value 1 | locus YOR069W, strain VPS5, stronger effect = lower value 1.01 | locus YOR136W, strain idh2, stronger effect = lower value 0.99 | locus YOR144C, strain elg1, stronger effect = lower value 0.996 | locus YOR184W, strain ser1, stronger effect = lower value 0.974 | locus YOR316C, strain cot1, stronger effect = lower value 0.986 | locus YPL241C, strain CIN2, stronger effect = lower value 1 | locus YPR119W, strain clb2, stronger effect = lower value 0.989 | locus YPR141C, strain kar3, stronger effect = lower value 0.991 | locus YPR163C, strain tif3, stronger effect = lower value 0.99 | locus YPR167C, strain met16, stronger effect = lower value 1 | strain wtn01, stronger effect = lower value 0.975
